From PubChem
Polio RdRp inh: poliovirus RdRp elongation inhibitors, primary screen, biochemical, fluorescence polarization, total intensity | Genome polyprotein (Poliovirus type 1 (strain Mahoney)), P03300 | poliovirus polymerase elongation; active compounds read low | % elongation, % (compound at 16.7 µg/mL) | actives 0.66% (n = 150,000); in the data active means % elongation below about 90%
Mtb MenB inh: M. tuberculosis MenB inhibitors, primary screen, biochemical, absorbance | MenB enzyme assay, absorbance read-out | inhibition, % (concentration not given with the values) | actives 0.43% (n = 100,000) | AID 540299, 2011; in the data active means inhibition above about 21%, passing the limit was not always enough
Target sequence (P9WNP5 whole entry, looked up): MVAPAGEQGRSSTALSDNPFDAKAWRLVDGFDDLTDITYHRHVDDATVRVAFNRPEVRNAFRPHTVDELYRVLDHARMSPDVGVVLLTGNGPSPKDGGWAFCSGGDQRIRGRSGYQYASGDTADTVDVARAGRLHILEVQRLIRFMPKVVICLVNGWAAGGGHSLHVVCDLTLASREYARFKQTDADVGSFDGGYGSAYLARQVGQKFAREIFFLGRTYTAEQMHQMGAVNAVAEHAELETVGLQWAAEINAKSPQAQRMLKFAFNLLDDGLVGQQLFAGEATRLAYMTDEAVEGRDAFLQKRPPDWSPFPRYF
Mtb MbtI inh: MbtI salicylate synthase inhibitors, primary screen, biochemical, fluorescence intensity; P9WFX0; purified MbtI enzyme, fluorescence intensity read-out; inhibition, % (concentration not given with the values); actives 0.89% (n = 100,000); in the data active means inhibition mostly above about 56%, no sharp cut-off; inactive means mostly below about 77%
AID504770: growth inhibition of E. coli YBA685, primary screen, V. cholerae RctB inhibitors | E. coli YBA685 rctB-dependent plasmid, OD600 growth, 3 h; active compounds read low | z-score (concentration not given with the values) | actives 0.27% (n = 130,000); in the data active means z-score below about -2, passing the limit was not always enough
The depositor's hits bear a star; . = no result given. An excerpt weighted towards active compounds, which were near 1.5% of everything screened.

SMILES	Polio RdRp inh	Mtb MenB inh	Mtb MbtI inh	AID504770
O=C(/C=C/S(=O)(=O)c1ccc(Cl)cc1)c1ccc(F)cc1	98	9	98*	-1.9
O=C(O)COCC1CCCCO1 (stereo not given)	101	0	-3	0.95
FC(F)(F)c1cccc(OCc2noc(-c3ccsc3)n2)c1	.	.	.	0.7
CC(C)NC(=O)c1cc2c(s1)-c1ccccc1OC2	.	.	.	0.9
CC1(C)CC(=O)C=C(Nc2ccccc2F)C1	102	-15	24	-2.5*
O=C(Cn1nnc(-c2ccccc2)n1)N/N=C/c1ccc(N2CCOCC2)s1	126	-32	-9	-0.35
CCOC(=O)c1c(-c2ccccc2)csc1NC(=O)c1cc(-c2ccc(F)cc2)on1	89*	.	.	.
Cc1ccc(C(=O)CBr)cc1C	101	.	88*	-1.1
O=C1c2ccccc2C(=O)c2c1oc1c3c(ccc21)OCN(C1CCCC1)C3	83*	5	0	-0.4
COc1ccc(CCNC2=CC(=O)OC23CCCCC3)cc1OC	72*	3	.	1.8
CCCCN(C(=O)Nc1cccc2ccccc12)C1CCS(=O)(=O)C1 (stereo not given)	102	1	-24	0
COC(=O)c1c(-c2cccs2)csc1NC(=O)COc1ccc(C(C)C)cc1	70*	.	.	.
Ic1ccc(Nc2nc3nonc3nc2N/N=C\c2ccco2)cc1	99	29*	2	-0.15
COC(=O)CCC(=O)Nc1sc(C)c(C)c1C(N)=O	.	.	.	0.2
Cc1ccc2[nH]c(=S)oc2c1	99	-28	61*	0.45
CC(O)c1nc2ccccc2s1 (stereo not given)	100	-23	9	-0.55
O=C(O)c1ccc(NC2OC(CO)C(O)C2O)cc1 (stereo not given)	90*	-15	.	1.2
N#CCn1ccn(-c2ccc(F)c(Cl)c2)c(=O)c1=O	103	-13	-9	-1.2
Fc1ccc(-c2nnc(Cl)c3ccccc23)cc1F	100	.	1	1.4
Cc1onc(-c2ccccc2)c1CN1C(=O)c2ccccc2S1(=O)=O	105	0	-4	-0.25
COC(=O)c1c(NC(=S)NCc2ccco2)sc2c1CCC2	99	-11	61*	-0.7
Cc1cccc(S(=O)(=O)c2cn(Cc3ccccc3)c3cc(N4CCCC(C)C4)c(F)cc3c2=O)c1 (stereo not given)	108	.	.	.
CC(C)Nc1nc(NC(C)C)nc(C(N)=O)n1	100	35*	5	1.2
Fc1ccc(Cn2[nH]nnc2=S)cc1	96	-17	69*	-0.8
COc1cc(Cl)c(C)cc1NC(=O)c1cn(CC(C)C)c(=O)c2cc(OC)c(OC)cc12	108	.	.	.
SMILES	Polio RdRp inh	Mtb MenB inh	Mtb MbtI inh	AID504770
Cc1ccccc1Nc1c(-c2ccc(O)cc2)nc2cnccn12	100	-29	46	-0.6
Cc1cc(C)n(C(=O)c2ccoc2C)n1	100	36*	-1	-0.55
CCS(=O)(=O)c1ccc(O)c(Nc2cc(C)nc(SC)n2)c1	101	.	.	.
O=C(c1ccccc1Cl)N1CCCCC1CCN1CCOCC1 (stereo not given)	110	.	.	.
Cc1nnc2sc(-c3cccc(NC(=O)c4cccc(F)c4)c3)nn12	103	-18	-18	-0.95
CC(=O)Nc1ccc(S(=O)(=O)Nc2nccc(C3Cc4ccccc4C(=O)O3)n2)cc1 (stereo not given)	100	-16	4	0.55
CCOC(=O)[C@@H]1Nc2ccc(C(=O)O)cc2[C@@H]2C=CC[C@H]12	68*	-15	16	0.1
COc1c(N2CCNC(C)C2)c(F)cc2c(=O)c(C(=O)O)cn(C3CC3)c12 (stereo not given)	100	5	-55	-3.5*
COC(=O)c1c(-c2cccs2)csc1NC(=O)c1ccc(Br)cc1	66*	.	.	.
O=c1[nH]c2ccccc2[nH]1	94	8	-1	-0.3
Cc1n[nH]c(C)c1SCC(=O)O	105	-13	10	0.05
CCNC(=O)CN1C(=O)CSc2nc(C)cc(C)c21	102	-10	0	0.75
CC(=O)N1CCN(c2nc(N)c3c(N)nc4c(c3c2C#N)CC(=O)N4C)CC1	18*	2	-18	0.25
Cc1ccc(OC(=O)c2cccnc2)cc1	102	52*	2	1.7
Cc1c(C(=O)N2CCCC2)oc2c1-c1nn(CC(=O)NCCCOC(C)C)cc1CC2	47*	.	.	.
N#CCC(Cc1ccccc1)c1ccco1 (stereo not given)	99	-27	-9	-1.2
CCCNC(=O)CCc1nc(-c2ccccc2Cl)no1	100	-24	18	0.55
